Sampled rows, rich in hits. Any-hit rate of the full collection: about 3.5%.
TEAD-YAP block: TEAD-YAP interaction inhibition, primary screen, TEAD-YAP interaction inhibitor project, luminescence, HEK-TIYL cells. TEAD-Gal4/YAP UAS-luciferase luminescence. 640,000 compounds, 1.4% hits. inhibition, % at 9.12 µM. AID 1259422, 2018; in the data active means inhibition above about 32%;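 further: 0% = median of test compound wells and 100% = reference inhibitor wells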
MITF inh: MITF inhibitors, primary screen, biochemical, AlphaScreen, human; 650,000 compounds, 0.91% hits; AlphaScreen MITF homodimerization, bead proximity signal; inhibition, % at 2.6 µM; AID 1259374, 2018; in the data active means inhibition above about 50%;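 further: 0% = vehicle wells with protein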
Target sequence (O75030 whole entry, looked up): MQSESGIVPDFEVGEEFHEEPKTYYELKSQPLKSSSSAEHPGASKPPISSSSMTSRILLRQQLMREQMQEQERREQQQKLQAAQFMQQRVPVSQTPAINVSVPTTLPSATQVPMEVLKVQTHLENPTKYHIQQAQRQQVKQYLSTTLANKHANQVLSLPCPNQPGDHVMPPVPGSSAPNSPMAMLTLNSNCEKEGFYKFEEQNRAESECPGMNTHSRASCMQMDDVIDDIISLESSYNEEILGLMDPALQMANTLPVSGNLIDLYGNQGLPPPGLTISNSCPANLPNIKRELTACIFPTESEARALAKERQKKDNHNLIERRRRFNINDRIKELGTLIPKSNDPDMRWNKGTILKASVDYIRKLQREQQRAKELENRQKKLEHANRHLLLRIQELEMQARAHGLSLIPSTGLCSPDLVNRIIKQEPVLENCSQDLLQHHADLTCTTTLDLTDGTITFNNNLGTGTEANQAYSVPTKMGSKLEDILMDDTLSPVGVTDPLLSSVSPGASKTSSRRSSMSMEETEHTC
GPR151 ag: activators of human GPR151, primary screen, cell-based, PathHunter beta-arrestin, luminescence; G-protein coupled receptor 151 (Homo sapiens), Q8TDV0; PathHunter beta-arrestin GPR151 cells; activation, % at 11.2 µM; 650,000 compounds, 1% hits; in the data active means activation above about 4.9%;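 further: 0% = median of compound wells and 100% = cells with positive control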
FBW7 act: FBW7 E3 ligase activators, primary screen, biochemical, AlphaScreen, human | normalized activity (activation), % at 26.1 µM | 650,000 compounds, 0.13% hits | AlphaScreen FBW7–phospho-cyclin E peptide binding, activator screen | F-box/WD repeat-containing protein 7 (Homo sapiens), Q969H0; in the data active means normalized activity above about 1.9%;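 further: purified mutant Fbw7 with reduced substrate affinity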
* marks the source's active call; other numbers are inactive results.

SMILES | TEAD-YAP block | MITF inh | GPR151 ag | FBW7 act
O=C1CCN(Cc2cccnc2)CCN1Cc1ccc(F)cc1Cl | 8.0 | 13.0 | 0.6 | 0.3
NNC(=O)CNC(=O)C12CC3CC(CC(C3)C1)C2 | -15.7 | -7.0 | 0.3 | 0.2
CN1/C(=C/c2cccc[n+]2C)Sc2ccccc21 | 70.1* | -0.1 | 0.1 | 0.1
COc1ccc(/C=C2\C=C(c3ccccc3)N(c3ccc(C)cc3Br)C2=O)cc1 | 46.5* | 0.9 | -1.4 | 0.2
C[C@H]1NC(=O)[C@@H]2C[C@H](NC(=O)NC3CCCCC3)CN2C1=O | -0.3 | 9.2 | 1.0 | -0.1
O=C(Nc1nc2ccccc2[nH]1)c1ccc(F)cc1 | 43.3* | 7.0 | -7.7 | 0.0
COc1cc(-c2[nH]nc3c2C(c2ccccc2Cl)C(C#N)=C(N)O3)cc(OC)c1OC (stereo unspecified) | 16.1 | -3.0 | -0.5 | -0.2
O=C(c1ccccc1F)N1CCN(Cc2c[nH]c3ccccc23)CC1 | 16.2 | 35.4 | -1.0 | 0.0
COc1ccc(C(=O)N/N=C/c2ccc(O)cc2O)cc1 | 7.6 | 47.9 | -1.5 | -0.2
O=C(N/N=C/c1ccc(/C=N/NC(=O)c2ccc(O)c(O)c2)cc1)c1ccc(O)c(O)c1 | -6.3 | 106.8* | 1.7 | -1.0
CC1=C(C#N)C(=O)N(C)C(=O)/C1=C/c1ccc(-c2ccccc2C(=O)O)o1 | 2.9 | 20.0 | -0.5 | -0.3
Cc1cccc(NC(=O)CN2CCC(c3nc4ccccc4[nH]3)CC2)c1 | 10.4 | 5.2 | -0.9 | 0.1
COc1cccc(-c2nc(C(N)=O)c3[nH]c(=O)n(-c4cccc(C)c4)c3n2)c1 | 7.1 | -4.2 | -0.8 | 0.0
O=C(NC1CC1)c1ccc(-c2nc(NCCO)c3ncn(-c4ccsc4)c3n2)cc1 | 55.1* | -57.6 | 1.6 | 0.2
COc1cccc(C(=O)/C=C/Nc2cc(Cl)ccc2OC)c1 | -33.9 | 12.3 | -3.1 | 0.4
CC(=O)N(Cc1ccc(F)cc1)C1=C(Cl)C(=O)c2ccccc2C1=O | 13.1 | 9.9 | -3.4 | -0.1
COc1cccc(NC(=O)c2ccc(C)cc2Cl)c1 | 67.2* | 13.2 | -2.8 | 0.2
COc1ccc(NC(=O)CSc2nc(N)c(NC(=O)c3cccs3)c(=O)[nH]2)cc1 | 5.4 | 9.6 | 1.2 | -0.1
O=C(N/N=C/c1cc(Cl)ccc1O)c1cccs1 | 55.4* | 40.4 | -0.2 | -0.6
CS(=O)(=O)Nc1cccc(-c2cnn3c(N4CCOCC4)ccnc23)c1 | -1.1 | 4.2 | -1.6 | 2.0*
O=C(CN(Cc1ccco1)C(=O)c1csnn1)NCc1ccc(F)cc1 | 5.7 | -18.3 | -0.2 | -0.1
O=C(N/N=C\c1cccc(Cl)c1)c1n[nH]c2c1CCCC2 | 25.3 | 16.2 | 1.2 | 0.1
O=C(Nc1cnc2ccccc2c1)c1ccc([N+](=O)[O-])cc1Cl | 49.5* | 1.0 | -3.5 | 0.0
COc1ccc(C2=CC(c3ccc(F)cc3)n3ncnc3N2)cc1 (stereo unspecified) | -14.0 | -1.1 | -1.9 | -0.1
O=C(Nc1ccc(-c2noc(-c3cccc(Cl)c3)n2)cc1)c1ccco1 | 53.6* | -10.3 | -0.4 | 0.9
SMILES | TEAD-YAP block | MITF inh | GPR151 ag | FBW7 act
CCOc1ccc(NC(=O)CSc2cn(CC)c3ccccc23)cc1 | 2.7 | 2.7 | -0.8 | 0.0
O=C(CNC(=O)c1ccc(Cl)cc1)NC1=NCCS1 | 4.3 | -1.2 | 0.5 | 0.2
CC1=NN(c2cccc(C(=O)O)c2)C(=O)/C1=C\c1ccc(-c2ccc(Cl)c(C(=O)O)c2)o1 | 8.6 | 73.7* | 3.1 | -0.8
Cc1ccc(C2C(C#N)=C(N)Oc3c2ccc2cccnc32)cc1 (stereo unspecified) | 37.4* | -0.2 | 1.6 | 0.0
CN1C(=O)N(C)C(c2ccccc2Cl)C2=C1CC(C)(C)CC2=O (stereo unspecified) | -1.3 | 0.9 | 0.8 | -0.2
Cc1cccc(NS(=O)(=O)c2nnc(NC(=O)c3ccccc3F)s2)c1 | -2.9 | -5.2 | -2.5 | 0.0
CC(=O)OC12CO[C@@H]1C[C@H](O)[C@@]1(C)C(=O)[C@H](O)C3=C(C)[C@@H](OC(=O)[C@H](O)[C@@H](NC(=O)OC(C)(C)C)c4ccccc4)CC(O)([C@@H](OC(=O)c4ccccc4)[C@H]21)C3(C)C (stereo partly specified) | 51.0* | 8.3 | -2.0 | 0.4
O=C(NCC1COc2ccccc2O1)c1cnc(N2CCN(c3ncccn3)CC2)c2ccccc12 (stereo unspecified) | 23.3 | -11.7 | 0.6 | -0.1
CC1=CC(C)(C)N(C(=O)c2ccc(NS(C)(=O)=O)cc2)c2ccc(C)cc21 | 58.5* | 2.0 | 1.1 | 0.0
c1ccc(Nc2ccnc(Nc3ccc(N4CCOCC4)cc3)n2)cc1 | 0.6 | 7.2 | -0.2 | -0.3
CCOc1ccc(C2C=C(c3ccc(CC)cc3)Nc3ncnn32)cc1OC (stereo unspecified) | 37.4* | 26.6 | -0.3 | 0.0
COc1ccc(O)c(/C=N/N=C2/NC(=O)C(C)S2)c1 (stereo unspecified) | 67.7* | -7.4 | -8.1 | -0.3
CC(C)CC(NC(=O)c1ccc(Cl)cc1Cl)C(=O)O (stereo unspecified) | -1.2 | 6.1 | -0.7 | 0.1
C=CCn1c(COc2ccc(OC)cc2)nc2ccccc21 | -59.1 | -4.2 | -0.7 | -0.3
O=C(NCc1cccnc1)/C(=C\c1ccc(Br)cc1)S(=O)(=O)c1ccccc1 | 85.6* | -5.1 | -0.5 | -0.1
CC(C)C(C(=O)O)N1C(=O)/C(=C/C=C/c2ccco2)SC1=S (stereo unspecified) | -1.9 | 64.0* | 0.3 | -1.3
Cc1ccc[n+](C(C)C(=O)c2ccc(-c3ccccc3)cc2)c1 (stereo unspecified) | 65.5* | -10.4 | 0.0 | -0.1
Oc1cc(O)c2c(c1)O[C@H](c1cc(O)c(O)c(O)c1)[C@H](O)C2 | -6.3 | 86.6* | 0.0 | 0.0
Cc1ccccc1NS(=O)(=O)c1ccc(N2CCCC2=O)cc1 | 47.5* | 4.0 | 0.1 | 0.0
CCc1ccc2oc(-c3ccc(NC(=O)c4ccc5c(c4)OCCO5)cc3)nc2c1 | 39.3* | -3.4 | -0.2 | 0.5
COc1ccc2c(CNCC(C)c3ccccc3)c(C(=O)O)n(Cc3ccccc3F)c2c1 (stereo unspecified) | 11.9 | 6.1 | 0.2 | 0.3
CC(=O)CC1OC(=O)C(Oc2ccccc2)=C1Br (stereo unspecified) | -0.6 | 1.2 | -0.2 | 0.0
CC(O)C12c3ccccc3C(c3ccccc31)C1C(=O)N(c3ccccc3F)C(=O)C12 (stereo unspecified) | 9.4 | 4.3 | -1.1 | 2.2*
CCOc1ccc(NC(=O)C(C)Sc2ccccc2)cc1 (stereo unspecified) | -27.1 | -12.8 | 0.5 | 0.0
CS(=O)(=O)N1CCC(c2nnc(C3CC3)o2)CC1 | -15.7 | 2.9 | 0.5 | -0.1
CCOc1ccc(C2C(C#N)=C(N)N(c3ccc(OC)cc3)C3=C2C(=O)CC(C)(C)C3)cc1 (stereo unspecified) | 46.6* | 8.0 | -0.8 | 0.1
Cc1ccc(/C=C2/SC(=S)N(CN3CCOCC3)C2=O)o1 | 0.8 | 78.4* | -1.1 | -0.5
CCc1ccc(C2NC(=O)NC(C)=C2C(=O)OCc2ccc3c(c2)OCO3)cc1 (stereo unspecified) | 54.6* | -2.8 | -1.4 | -0.1
COc1ccc(Br)cc1/C=N/N=C(N)N | 42.5* | 3.4 | -2.2 | -0.1
